In the supplement of paper PMC11732987, “Enantioselective OTUD7B fragment discovery through chemoproteomics screening and high-throughput optimisation” (Communications Chemistry, 2025):

What was measured:
Assay in all cases: log2 ratio of Biotin-Ahx-Ub-VS probe labelling (fragment/DMSO); higher = less target engagement (more negative = stronger competition), active = hit call of the paper (q ≤ 0.05, log2 ratio ≤ -1)
Details in all cases: compound concentration: 200 uM; treatment time: 3 h
USP42 = molecular target: T1, USP42 (UniProt Q9H9J4)
T1 sequence (whole entry): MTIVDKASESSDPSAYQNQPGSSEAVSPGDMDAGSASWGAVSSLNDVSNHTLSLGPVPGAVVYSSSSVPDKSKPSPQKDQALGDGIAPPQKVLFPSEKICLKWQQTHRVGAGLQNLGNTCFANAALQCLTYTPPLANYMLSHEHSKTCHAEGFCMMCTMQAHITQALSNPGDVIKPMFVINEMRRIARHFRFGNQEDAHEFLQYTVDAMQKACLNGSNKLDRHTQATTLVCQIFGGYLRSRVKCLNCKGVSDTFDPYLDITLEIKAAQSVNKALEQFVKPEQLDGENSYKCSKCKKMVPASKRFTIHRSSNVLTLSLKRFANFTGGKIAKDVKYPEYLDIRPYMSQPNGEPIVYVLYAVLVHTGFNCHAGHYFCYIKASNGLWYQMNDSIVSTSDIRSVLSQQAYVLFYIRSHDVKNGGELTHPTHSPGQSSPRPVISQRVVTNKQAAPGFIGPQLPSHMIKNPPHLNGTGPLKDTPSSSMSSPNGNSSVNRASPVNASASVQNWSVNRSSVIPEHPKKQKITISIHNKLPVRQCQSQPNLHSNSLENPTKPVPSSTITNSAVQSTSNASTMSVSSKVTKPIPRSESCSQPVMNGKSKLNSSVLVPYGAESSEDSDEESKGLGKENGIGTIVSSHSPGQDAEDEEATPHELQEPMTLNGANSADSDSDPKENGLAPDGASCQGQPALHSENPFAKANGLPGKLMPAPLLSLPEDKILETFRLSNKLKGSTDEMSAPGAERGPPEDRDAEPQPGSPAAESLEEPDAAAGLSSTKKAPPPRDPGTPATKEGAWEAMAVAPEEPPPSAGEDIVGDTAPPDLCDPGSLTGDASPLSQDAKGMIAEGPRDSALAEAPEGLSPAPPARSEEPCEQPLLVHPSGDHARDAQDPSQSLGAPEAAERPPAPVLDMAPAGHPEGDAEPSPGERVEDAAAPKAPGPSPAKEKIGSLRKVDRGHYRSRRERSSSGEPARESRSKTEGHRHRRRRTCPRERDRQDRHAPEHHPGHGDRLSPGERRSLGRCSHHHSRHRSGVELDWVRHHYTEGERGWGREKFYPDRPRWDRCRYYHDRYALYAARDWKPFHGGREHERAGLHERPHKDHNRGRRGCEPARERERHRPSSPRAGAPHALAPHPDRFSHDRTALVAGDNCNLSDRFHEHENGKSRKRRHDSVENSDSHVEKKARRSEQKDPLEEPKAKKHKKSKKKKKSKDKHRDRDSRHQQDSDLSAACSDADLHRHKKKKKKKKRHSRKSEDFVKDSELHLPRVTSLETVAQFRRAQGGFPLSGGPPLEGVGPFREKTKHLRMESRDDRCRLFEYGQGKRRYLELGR
How it was run: (§1)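 HEK293T lysate (495 µg per sample, in Tris/CHAPS/IGEPAL buffer with protease inhibitors) was exposed in triplicate for 3 h to fragment at 200 µM or to vehicle, then to Biotin-Ahx-Ub-VS at 0.5 µM final for 1 h. Labelled DUBs were enriched on NeutrAvidin, digested with LysC and trypsin, and analysed by diaPASEF LC-MS/MS. Spectronaut label-free quantities were normalised to the global median, and values are average log2 ratios of fragment over vehicle from an unpaired t-test. Only proteins with ≥2 unique peptides were used.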

USP46 = USP46 (UniProt P62068)
How it was run: as §1

USP47 = molecular target: T2, USP47 (UniProt Q96K76)
T2 sequence (whole entry): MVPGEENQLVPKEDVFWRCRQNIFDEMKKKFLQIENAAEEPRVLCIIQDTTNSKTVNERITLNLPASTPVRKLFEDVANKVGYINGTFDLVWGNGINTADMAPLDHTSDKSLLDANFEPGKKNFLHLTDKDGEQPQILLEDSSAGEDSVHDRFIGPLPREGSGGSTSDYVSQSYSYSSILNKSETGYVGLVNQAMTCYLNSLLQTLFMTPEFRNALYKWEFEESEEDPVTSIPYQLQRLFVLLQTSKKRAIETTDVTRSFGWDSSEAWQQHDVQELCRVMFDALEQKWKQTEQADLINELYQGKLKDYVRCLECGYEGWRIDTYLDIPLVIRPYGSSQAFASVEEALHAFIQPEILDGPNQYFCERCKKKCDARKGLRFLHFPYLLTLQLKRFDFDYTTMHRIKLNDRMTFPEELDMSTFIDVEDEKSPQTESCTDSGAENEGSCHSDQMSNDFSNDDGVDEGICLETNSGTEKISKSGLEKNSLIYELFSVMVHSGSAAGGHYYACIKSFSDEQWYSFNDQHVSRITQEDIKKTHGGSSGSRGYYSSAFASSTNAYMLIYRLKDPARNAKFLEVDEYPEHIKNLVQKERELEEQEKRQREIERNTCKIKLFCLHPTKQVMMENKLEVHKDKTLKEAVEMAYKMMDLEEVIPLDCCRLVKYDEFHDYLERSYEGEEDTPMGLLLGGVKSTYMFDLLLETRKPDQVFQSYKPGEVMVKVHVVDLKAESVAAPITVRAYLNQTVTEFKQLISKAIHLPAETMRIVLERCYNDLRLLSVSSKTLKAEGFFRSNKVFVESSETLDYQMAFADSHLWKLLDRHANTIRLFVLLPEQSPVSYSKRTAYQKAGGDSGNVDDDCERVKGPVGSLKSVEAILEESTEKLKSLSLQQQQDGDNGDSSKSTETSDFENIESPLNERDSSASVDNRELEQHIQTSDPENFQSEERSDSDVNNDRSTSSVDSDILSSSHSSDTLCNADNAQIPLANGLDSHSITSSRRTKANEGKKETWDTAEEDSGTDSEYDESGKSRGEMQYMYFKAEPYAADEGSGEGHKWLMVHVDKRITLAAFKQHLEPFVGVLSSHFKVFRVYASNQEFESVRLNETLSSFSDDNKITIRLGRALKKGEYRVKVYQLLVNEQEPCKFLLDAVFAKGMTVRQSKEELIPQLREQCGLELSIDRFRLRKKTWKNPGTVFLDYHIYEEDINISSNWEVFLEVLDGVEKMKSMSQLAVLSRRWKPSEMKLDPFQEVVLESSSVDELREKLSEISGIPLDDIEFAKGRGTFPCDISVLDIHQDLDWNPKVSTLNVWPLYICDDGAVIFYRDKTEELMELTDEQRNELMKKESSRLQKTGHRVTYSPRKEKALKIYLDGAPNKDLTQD
How it was run: as §1

USP48 = molecular target: T3, USP48 (UniProt Q86UV5)
T3 sequence (whole entry): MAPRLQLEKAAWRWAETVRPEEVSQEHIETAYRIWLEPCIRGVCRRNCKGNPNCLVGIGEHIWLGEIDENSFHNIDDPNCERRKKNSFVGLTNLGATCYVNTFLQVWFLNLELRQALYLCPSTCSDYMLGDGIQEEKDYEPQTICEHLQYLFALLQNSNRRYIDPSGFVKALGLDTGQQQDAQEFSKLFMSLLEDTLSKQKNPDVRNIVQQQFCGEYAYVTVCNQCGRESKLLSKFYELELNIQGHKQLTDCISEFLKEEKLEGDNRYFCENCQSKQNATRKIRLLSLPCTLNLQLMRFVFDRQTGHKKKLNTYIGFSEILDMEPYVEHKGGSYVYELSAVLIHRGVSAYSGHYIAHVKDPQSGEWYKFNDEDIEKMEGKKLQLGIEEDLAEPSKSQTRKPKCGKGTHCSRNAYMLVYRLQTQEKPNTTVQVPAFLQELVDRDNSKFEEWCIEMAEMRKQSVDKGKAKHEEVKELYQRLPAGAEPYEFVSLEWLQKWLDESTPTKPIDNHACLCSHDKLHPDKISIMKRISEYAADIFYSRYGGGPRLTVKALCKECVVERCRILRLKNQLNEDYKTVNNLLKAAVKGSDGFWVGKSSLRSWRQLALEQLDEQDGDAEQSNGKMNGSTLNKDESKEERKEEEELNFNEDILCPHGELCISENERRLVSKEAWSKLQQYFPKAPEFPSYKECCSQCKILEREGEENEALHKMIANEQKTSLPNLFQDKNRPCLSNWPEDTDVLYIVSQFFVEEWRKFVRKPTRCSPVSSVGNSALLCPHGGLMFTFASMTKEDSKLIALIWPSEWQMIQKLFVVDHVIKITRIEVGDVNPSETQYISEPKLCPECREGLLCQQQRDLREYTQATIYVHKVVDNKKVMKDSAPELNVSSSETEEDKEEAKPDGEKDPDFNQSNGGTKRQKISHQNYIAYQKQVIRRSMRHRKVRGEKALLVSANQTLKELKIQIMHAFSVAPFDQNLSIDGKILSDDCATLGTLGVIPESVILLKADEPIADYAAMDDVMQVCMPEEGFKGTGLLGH
How it was run: as §1

USP5 = molecular target: T4, USP5 (UniProt P45974)
T4 sequence (whole entry): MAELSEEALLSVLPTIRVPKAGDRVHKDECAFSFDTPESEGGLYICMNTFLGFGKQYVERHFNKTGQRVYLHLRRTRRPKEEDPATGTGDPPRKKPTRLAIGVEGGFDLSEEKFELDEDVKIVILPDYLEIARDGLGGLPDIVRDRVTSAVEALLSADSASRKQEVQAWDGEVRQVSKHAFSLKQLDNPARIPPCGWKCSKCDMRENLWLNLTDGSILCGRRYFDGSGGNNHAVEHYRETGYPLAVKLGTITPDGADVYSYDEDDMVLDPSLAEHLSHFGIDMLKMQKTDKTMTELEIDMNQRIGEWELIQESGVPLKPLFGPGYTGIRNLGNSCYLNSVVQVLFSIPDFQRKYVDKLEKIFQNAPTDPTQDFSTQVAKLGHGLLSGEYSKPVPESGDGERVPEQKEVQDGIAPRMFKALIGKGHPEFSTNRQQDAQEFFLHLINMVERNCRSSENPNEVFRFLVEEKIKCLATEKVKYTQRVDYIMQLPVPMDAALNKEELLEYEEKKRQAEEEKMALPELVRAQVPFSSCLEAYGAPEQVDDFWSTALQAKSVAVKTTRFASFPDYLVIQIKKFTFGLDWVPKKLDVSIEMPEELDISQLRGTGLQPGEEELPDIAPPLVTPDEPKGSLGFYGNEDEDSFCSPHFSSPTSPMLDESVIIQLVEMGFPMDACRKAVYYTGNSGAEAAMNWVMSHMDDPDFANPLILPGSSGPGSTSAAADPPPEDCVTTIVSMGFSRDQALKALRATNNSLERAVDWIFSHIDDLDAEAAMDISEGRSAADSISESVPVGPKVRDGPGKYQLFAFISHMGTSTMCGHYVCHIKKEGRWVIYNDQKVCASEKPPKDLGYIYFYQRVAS
How it was run: as §1

USP54 = USP54 (UniProt Q70EL1)
How it was run: as §1

USP7 = USP7 (UniProt Q93009)
How it was run: as §1

USP8 = molecular target: T5, USP8 (UniProt P40818)
T5 sequence (whole entry): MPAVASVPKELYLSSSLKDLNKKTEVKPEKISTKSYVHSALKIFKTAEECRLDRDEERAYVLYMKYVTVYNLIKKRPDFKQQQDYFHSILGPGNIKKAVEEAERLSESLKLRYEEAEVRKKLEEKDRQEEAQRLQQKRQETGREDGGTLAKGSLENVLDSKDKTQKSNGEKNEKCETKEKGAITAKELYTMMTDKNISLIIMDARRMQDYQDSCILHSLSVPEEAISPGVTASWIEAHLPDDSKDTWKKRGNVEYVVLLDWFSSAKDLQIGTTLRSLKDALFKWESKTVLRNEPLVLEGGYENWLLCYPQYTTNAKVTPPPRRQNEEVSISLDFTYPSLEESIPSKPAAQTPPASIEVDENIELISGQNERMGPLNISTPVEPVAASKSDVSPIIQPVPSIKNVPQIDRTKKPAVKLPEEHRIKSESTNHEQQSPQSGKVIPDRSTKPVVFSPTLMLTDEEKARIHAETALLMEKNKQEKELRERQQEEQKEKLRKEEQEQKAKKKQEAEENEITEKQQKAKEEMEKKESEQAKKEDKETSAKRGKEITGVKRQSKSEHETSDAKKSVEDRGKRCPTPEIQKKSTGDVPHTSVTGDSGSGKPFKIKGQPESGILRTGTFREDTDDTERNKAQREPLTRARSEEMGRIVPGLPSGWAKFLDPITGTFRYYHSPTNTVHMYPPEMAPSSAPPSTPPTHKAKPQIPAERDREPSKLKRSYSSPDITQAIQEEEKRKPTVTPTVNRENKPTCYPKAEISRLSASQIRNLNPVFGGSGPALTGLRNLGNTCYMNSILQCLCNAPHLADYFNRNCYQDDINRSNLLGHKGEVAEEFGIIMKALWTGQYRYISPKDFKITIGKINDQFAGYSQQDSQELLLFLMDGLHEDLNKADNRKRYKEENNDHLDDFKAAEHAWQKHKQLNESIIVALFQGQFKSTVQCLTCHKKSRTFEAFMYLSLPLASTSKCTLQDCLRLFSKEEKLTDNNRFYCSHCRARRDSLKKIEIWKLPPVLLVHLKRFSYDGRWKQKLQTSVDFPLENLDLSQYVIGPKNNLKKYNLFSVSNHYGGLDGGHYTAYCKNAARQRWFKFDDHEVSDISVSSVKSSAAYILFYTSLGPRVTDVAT
How it was run: as §1

Measured: log2 ratio of Biotin-Ahx-Ub-VS probe labelling

USP46, sequence (P62068 whole entry): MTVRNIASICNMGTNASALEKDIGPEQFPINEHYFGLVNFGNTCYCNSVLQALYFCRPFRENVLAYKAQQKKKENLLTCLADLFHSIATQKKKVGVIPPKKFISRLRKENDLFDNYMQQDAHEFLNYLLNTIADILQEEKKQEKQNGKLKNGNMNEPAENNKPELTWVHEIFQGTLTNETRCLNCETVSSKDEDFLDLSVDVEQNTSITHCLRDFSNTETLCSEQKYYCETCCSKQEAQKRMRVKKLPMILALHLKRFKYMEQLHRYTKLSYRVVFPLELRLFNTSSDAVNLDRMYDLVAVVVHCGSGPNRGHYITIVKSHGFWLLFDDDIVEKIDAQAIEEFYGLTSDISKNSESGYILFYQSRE
USP7, sequence (Q93009 whole entry, looked up): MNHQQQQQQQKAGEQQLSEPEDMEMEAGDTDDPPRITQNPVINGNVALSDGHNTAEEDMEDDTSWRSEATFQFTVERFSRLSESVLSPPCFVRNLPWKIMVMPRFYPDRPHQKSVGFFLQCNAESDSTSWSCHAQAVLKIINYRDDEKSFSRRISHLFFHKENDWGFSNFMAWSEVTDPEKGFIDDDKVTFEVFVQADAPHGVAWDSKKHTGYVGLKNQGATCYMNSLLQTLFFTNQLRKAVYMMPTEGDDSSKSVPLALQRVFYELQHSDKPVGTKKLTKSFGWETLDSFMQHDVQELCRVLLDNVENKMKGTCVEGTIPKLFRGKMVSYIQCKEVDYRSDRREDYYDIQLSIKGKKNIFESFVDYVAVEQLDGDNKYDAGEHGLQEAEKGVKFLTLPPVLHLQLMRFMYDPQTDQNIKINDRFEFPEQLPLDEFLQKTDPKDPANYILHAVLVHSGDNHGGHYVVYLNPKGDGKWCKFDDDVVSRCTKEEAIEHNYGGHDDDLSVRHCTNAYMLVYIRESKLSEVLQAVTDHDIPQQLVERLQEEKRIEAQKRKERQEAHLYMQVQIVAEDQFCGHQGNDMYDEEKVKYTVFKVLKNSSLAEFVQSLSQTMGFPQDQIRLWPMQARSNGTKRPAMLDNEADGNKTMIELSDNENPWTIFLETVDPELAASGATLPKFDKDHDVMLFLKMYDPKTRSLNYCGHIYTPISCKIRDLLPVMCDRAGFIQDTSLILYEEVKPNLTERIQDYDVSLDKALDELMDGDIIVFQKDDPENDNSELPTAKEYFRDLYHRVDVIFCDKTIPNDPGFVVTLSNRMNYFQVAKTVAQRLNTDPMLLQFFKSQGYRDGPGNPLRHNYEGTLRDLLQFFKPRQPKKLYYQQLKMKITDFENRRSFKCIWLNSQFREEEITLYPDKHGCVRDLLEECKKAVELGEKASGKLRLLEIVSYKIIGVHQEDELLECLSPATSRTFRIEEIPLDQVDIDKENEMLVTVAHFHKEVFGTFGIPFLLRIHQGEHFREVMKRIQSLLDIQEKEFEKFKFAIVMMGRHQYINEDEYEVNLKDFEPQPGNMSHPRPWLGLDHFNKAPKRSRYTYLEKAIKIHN
USP54, sequence (Q70EL1 whole entry): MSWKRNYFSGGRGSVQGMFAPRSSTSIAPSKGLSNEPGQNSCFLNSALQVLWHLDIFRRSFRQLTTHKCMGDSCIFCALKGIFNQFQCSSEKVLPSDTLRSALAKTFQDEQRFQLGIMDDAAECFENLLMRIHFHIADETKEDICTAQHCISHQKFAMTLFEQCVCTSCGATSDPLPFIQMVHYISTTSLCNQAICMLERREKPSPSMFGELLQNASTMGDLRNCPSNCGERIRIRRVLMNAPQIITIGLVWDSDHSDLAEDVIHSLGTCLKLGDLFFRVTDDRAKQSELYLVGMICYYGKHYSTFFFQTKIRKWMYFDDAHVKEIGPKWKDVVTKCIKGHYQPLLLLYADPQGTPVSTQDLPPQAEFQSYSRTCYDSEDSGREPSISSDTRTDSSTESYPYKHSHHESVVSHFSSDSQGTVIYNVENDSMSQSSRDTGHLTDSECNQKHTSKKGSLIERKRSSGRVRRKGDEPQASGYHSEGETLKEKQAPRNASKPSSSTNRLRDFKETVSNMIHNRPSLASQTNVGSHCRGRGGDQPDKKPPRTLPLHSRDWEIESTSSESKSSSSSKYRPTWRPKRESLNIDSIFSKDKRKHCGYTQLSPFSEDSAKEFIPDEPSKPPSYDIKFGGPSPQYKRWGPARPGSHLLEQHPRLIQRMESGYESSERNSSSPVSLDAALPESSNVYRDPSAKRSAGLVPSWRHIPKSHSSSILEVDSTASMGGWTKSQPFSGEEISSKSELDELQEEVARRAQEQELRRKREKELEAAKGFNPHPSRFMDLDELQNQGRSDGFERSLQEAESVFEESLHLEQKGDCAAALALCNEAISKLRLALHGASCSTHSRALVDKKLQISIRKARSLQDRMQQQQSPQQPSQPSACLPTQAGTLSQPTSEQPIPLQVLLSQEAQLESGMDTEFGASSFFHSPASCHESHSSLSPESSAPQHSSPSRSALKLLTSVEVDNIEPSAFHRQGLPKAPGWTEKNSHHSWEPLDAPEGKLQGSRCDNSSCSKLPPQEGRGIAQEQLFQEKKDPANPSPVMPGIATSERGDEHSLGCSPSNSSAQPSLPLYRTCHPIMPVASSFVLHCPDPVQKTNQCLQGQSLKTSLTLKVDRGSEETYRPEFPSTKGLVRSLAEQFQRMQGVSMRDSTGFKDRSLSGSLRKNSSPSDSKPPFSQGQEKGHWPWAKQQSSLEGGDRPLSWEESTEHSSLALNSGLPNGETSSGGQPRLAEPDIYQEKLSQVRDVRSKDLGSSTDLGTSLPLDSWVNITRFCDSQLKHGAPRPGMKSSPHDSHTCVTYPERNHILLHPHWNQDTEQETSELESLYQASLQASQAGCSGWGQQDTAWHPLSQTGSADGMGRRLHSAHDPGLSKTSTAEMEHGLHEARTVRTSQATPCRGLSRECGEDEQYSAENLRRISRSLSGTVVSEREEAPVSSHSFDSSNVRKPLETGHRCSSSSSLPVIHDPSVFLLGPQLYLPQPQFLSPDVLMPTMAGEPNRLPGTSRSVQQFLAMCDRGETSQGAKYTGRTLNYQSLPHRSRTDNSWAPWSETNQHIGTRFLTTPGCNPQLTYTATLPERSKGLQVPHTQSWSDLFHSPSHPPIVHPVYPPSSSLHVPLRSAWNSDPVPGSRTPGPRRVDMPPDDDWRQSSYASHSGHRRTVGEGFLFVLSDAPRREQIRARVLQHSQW

N#Cc1ccc(CNC(=O)CCl)cc1
inactive: USP42 0.0438 | USP46 0.111 | USP47 0.323 | USP48 -0.167 | USP5 0.0355 | USP54 0.446 | USP7 -0.073 | USP8 -0.338
